# Compound activity deposited in PubChem by National Center for Advancing Translational Sciences (NCATS).
# G9a inh – qHTS Assay for Inhibitors of Histone Lysine Methyltransferase G9a; G9a H3K9 monomethylation, AlphaScreen, 2 h; 350,000 tested, 8.8% active; Potency, µM (doses to about 102 µM), inactives show at the highest dose activity, negative = inhibition, hits mostly inhibitors; Histone-lysine N-methyltransferase EHMT2 (Homo sapiens), Q96KQ7; also: % is scaled to controls: 0 for no effect and ±100 for the full control effect; nearly all actives have a fitted effect of over 75% in size
# Target sequence (Q96KQ7 913-1193 limits assumed): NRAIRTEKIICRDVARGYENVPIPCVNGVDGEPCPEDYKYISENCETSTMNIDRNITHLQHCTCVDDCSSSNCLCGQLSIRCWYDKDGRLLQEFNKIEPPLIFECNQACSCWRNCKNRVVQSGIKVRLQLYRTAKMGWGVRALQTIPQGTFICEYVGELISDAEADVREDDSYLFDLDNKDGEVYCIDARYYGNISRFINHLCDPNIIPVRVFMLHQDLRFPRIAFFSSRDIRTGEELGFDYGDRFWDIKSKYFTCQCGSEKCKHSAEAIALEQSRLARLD
#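 AlphaScreen read-out: biotin-H3K9 peptide (500 nM) methylation by 20 nM enzyme with 20 uM SAM, 2 h at room temperature after 15 min compound preincubation; anti-monomethyl H3K9 antibody plus donor/acceptor beads, 10 min dark.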
# L3MBTL1 block – qHTS Assay for the Inhibitors of L3MBTL1 | Lethal(3)malignant brain tumor-like protein 1 (Homo sapiens), Q9Y468 | Potency, µM (doses to about 57.1 µM), for inactives: at the top dose activity, negative = inhibition, hits mostly inhibitors | 230,000 tested, 0.66% active | AID 485360, 2010 | AlphaScreen L3MBTL1–H3K9me1 peptide binding; also: % is scaled to controls: 0 for no effect and ±100 for the full control effect; nearly all actives have a fitted effect of over 60% in size
#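 Displacement of a biotinylated histone H3(1-15) peptide monomethylated at Lys9 (75 nM) from L3MBTL1 (50 nM) was measured by AlphaScreen after a 30 min room-temperature compound incubation; cefsulodin titration served as intraplate control.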
# JMJD2A Tudor inh – qHTS Assay for Inhibitors of JMJD2A-Tudor Domain; Lysine-specific demethylase 4A (Homo sapiens), O75164; AlphaScreen JMJD2A-Tudor / H3K4me3 peptide binding; Potency, µM (top dose mostly 114 µM), for inactives: at the top dose activity change, negative = inhibition, most hits filed as inhibitors; 390,000 tested, 4.4% active; AID 504339, 2011; also: % is scaled to controls: 0 for no effect and ±100 for the full control effect; nearly all actives have a fitted effect of over 50% in size
# BAZ2B block – qHTS Assay for Inhibitors of BAZ2B; AlphaScreen BAZ2B-H3K14Ac peptide displacement; Potency, µM (series often up to 114 µM), without a hit: at the highest dose activity change, negative = inhibition, actives largely listed as inhibitors; 360,000 tested, 4.4% active; also: % is scaled to controls: 0 for no effect and ±100 for the full control effect; nearly all actives have a fitted effect of over 60% in size
#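 Complex of BAZ2B and biotin-H3K14Ac (50 nM apiece) forms over 30 min at RT, then faces library compounds up to 110 uM for another 30 min; AlphaScreen beads added, 20 min dark incubation, luminescence read.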
# Sfp PPTase inh – qHTS Assay for Inhibitors of Bacillus subtilis Sfp phosphopantetheinyl transferase (PPTase); Potency, µM, without a hit: largest response in the series, negative = inhibition, hits mostly inhibitors; 4'-phosphopantetheinyl transferase ffp (Bacillus subtilis), Q9F4F7; 310,000 tested, 3.5% active; AID 1490, 2009; Biochemical Sfp PPTase activity, qHTS;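 also: the enzyme is Sfp with the accession as filed and its product quenches rhodamine fluorescence; 0% = enzyme reaction without inhibitor and -100% = no enzyme wells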
#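 Reaction rates are the 30-min fluorescence difference (ex 525, em 598 nm) in wells containing 15 nM Sfp, 5 uM rhodamine-CoA and 12.5 uM BHQ-2-YbbR at pH 7.6 with 10 mM MgCl2.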
# HP1b chromo inh – HTS for Inhibitors of HP1-beta Chromodomain Interactions with Methylated Histone Tails | Chromobox protein homolog 1 (Homo sapiens), P83916 | AlphaScreen HP1-beta / biotin-H3K9me3 peptide binding | Potency, µM (series often up to 114 µM), for inactives: top-dose activity change, negative = inhibition, actives largely listed as inhibitors | 390,000 tested, 0.56% active; also: nearly all actives have a fitted effect of over 70% in size
# Target sequence (P83916 whole entry, looked up): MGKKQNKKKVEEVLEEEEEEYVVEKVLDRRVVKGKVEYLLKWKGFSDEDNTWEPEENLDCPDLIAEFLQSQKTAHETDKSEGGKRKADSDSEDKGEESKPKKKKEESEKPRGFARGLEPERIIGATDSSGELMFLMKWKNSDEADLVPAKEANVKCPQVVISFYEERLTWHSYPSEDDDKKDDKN
#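 HP1-beta protein (50 nM final) preincubated 30 min at room temperature with biotinylated H3(1-18)K9me3 peptide (50 nM) in PBS pH 7.4, 0.01% Tween-20, then compound added for 30 min. AlphaScreen streptavidin donor/nickel chelate acceptor beads (10 ug/mL final), 30 min dark, luminescence read.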
# * marks the source's active call; other numbers are inactive results; u = inconclusive; x = no result shown; ! = repeats disagree; [ ] = another dose, or the depositor's remark. In the library only some 12% were active in any assay of this set; here they are far more common. Calls follow the shape of the dose curve; as a rule, active = well fitted curve in the direction sought with a large enough effect; inconclusive = small, poorly fitted or top-dose-only effect, or another doubt; inactive = no such curve, though single readings can be large; an effect the other way counts as inactive or inconclusive. Potency is read from the fitted curve at half-maximal effect.
SMILES,G9a inh,L3MBTL1 block,JMJD2A Tudor inh,BAZ2B block,Sfp PPTase inh,HP1b chromo inh
COc1ccc(N(C(=O)C(C)C)S(=O)(=O)c2cccs2)cc1,18%,x,-23%,0%,0%,15%
CC1CCN(c2ccc(C(=O)O)cc2NS(=O)(=O)c2ccc(Br)cc2)CC1,28µM*,-12%,-24%,-31%,-13%,21%
Cc1ccc(S(=O)(=O)c2nc(-c3ccco3)oc2SCC(N)=O)cc1,u,x,-24%,-10%,1%,-25%
COc1ccccc1CNc1nc(-c2ccccc2CN(C)C)nc2ccccc12,x,x,x,x,-2%,x
Cc1ccc(-c2ccc(CCC(=O)O)n2-c2cccc(C(=O)O)c2)cc1,45µM*,x,-26%,-12%,-20%,10%
CC(/C=C/C=C(\C)C(=O)O[C@@H]1O[C@H](CO[C@@H]2O[C@H](CO)[C@@H](O)[C@H](O)[C@H]2O)[C@@H](O)[C@H](O)[C@H]1O)=C\C=C\C=C(C)\C=C\C=C(/C)C(=O)O[C@@H]1O[C@H](CO[C@@H]2O[C@H](CO)[C@@H](O)[C@H](O)[C@H]2O)[C@@H](O)[C@H](O)[C@H]1O,18µM*,x,x,x,4%,x
Cc1nnc(C)n1/N=C/c1c(O)ccc2ccccc12,7%[2.33 µM],x,8.9µM*,u,-27%,37%
Cc1ccccc1NS(=O)(=O)c1ccc(F)cc1,7%[59 µM],x,-8%,2%,22%,37%
CCN1CCC(N(Cc2ccc(F)cc2)C(=O)Nc2ccc(C)c(F)c2)CC1,-27%[59 µM],x,3%,-1%,x,24%
Cc1ccc2nc(N(CCCN(C)C)C(=O)c3ccc(S(=O)(=O)N4CCCCCC4)cc3)sc2c1,-28%,x,u,u,-20%,-4%
CC(=O)c1ccc(-c2cccc(C3C4C=CCCC4(C)C(=O)N3Cc3ccccc3)c2)cc1 (configuration not stated),x,x,-31%,x,-29%,23%
CCOC(=O)c1c(-c2ccco2)csc1N,18µM*,-1%,u,-13%,32µM*,u
CC(C)CCN1CCC(CN2CCNC(=O)C2=O)CC1,x,x,89µM*,x,x,28%
CCc1ccc(NC(=O)c2cc(=O)c3ccc(C)c(C)c3o2)cc1,-27%[59 µM],x,-12%,-13%,x,18%
Cc1nc2ccccn2c1C(=O)N/N=C/c1ccc([N+](=O)[O-])o1,50µM*,u,40µM*,45µM*,-16%,u
COc1ccc(Nc2ncc(C(=O)Nc3cccc(Cl)c3)c3ccccc23)cc1,-4%[59 µM],x,79µM*,79µM*,x,6%
CCOc1cc(C(=O)NCC(c2ccc(N(C)C)cc2)N2CCOCC2)cc(OCC)c1OCC (configuration not stated),-16%[12.7 µM],x,-25%,-36%,x,8%
CCOc1ccc(CCNC(=O)c2c3c(nc4ccccc24)C(=O)N(C2CCCCC2)C3)cc1,2%[59 µM],x,-34%,u,x,11%
COc1ccc(CN2CCC(N(CCc3ccccc3)Cc3ccccc3)CC2)c(OC)c1,u,x,3.2µM*,40µM*,40µM*,u
COc1cccc(-n2c(-c3cccc(S(=O)(=O)N(C)C)c3)n[nH]c2=S)c1,2.5µM*,-3%,8.9µM*,x,50µM*,14%
COc1ccc(-c2cc(C)nc3c(-c4ccc(OC)c(OC)c4)c(C)nn23)cc1,14µM*,x,28µM*,20µM*,x,-20%
O=c1oc(-c2cccc([N+](=O)[O-])c2)nc2ccccc12,45µM*,9%,-19%,-35%,-4%,-12%
CCc1cc2c(s1)c1cnn(Cc3ccccc3F)c(=O)c1n2C,x,x,16%,x,x,x
CN(C)c1ccc(/C=C(\C#N)c2nc(-c3ccc(Cl)c(Cl)c3)cs2)cc1,u,x,-8%,-3%,x,39%
O=C(CNc1ccc(Cl)c(C(F)(F)F)c1)N1CCN(S(=O)(=O)c2ccccc2)CC1,x,x,79µM*,x,x,-33%
